Measurements published in PubChem BioAssay (NCI).
Compounds without any hit were thinned out: in the full panel of roughly 83,000, 20% have a hit.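 Interpretation: 100, growth as untreated; towards 0, rising growth inhibition; 0, no net growth; 0 to -100, cell death. Compounds scoring below 10 were considered active.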 The source made the active and inactive calls.

Tests used:
Experiment in all cases: NCI-60 one-dose screen, 48 h (100 = growth as untreated, 0 = no growth, -100 = all killed)
Details in all cases: 10 µM unless noted
HCT-15 colon = tested on: HCT-15 colon
HT29 colon = tested on: HT29 colon
SNB-75 CNS = tested on: SNB-75 CNS
SNB-19 CNS = tested on: SNB-19 CNS
U251 CNS = tested on: U251 CNS
PC-3 prostate = tested on: PC-3 prostate
SK-MEL-5 melanoma = tested on: SK-MEL-5 melanoma
UACC-62 melanoma = tested on: UACC-62 melanoma
LOX IMVI melanoma = tested on: LOX IMVI melanoma
SK-MEL-28 melanoma = tested on: SK-MEL-28 melanoma
SK-MEL-2 melanoma = tested on: SK-MEL-2 melanoma
EKVX NSCLC = tested on: EKVX NSCLC
UO-31 renal = tested on: UO-31 renal
ACHN renal = tested on: ACHN renal
CAKI-1 renal = tested on: CAKI-1 renal
A498 renal = tested on: A498 renal
CCRF-CEM leukemia = tested on: CCRF-CEM leukemia
MOLT-4 leukemia = tested on: MOLT-4 leukemia
SN12C renal = tested on: SN12C renal
TK-10 renal = tested on: TK-10 renal

Measured: growth

COC(=O)c1ccc2c(c1)nc(-c1ccc(Cl)cc1)n2-c1cc(C(C)(C)C)[nH]n1
inactive: HCT-15 colon 69.5% | HT29 colon 23% | SNB-75 CNS 47.3% | SNB-19 CNS 78.3% | U251 CNS 38.2% | PC-3 prostate 39% | SK-MEL-5 melanoma 25.9% | UACC-62 melanoma 45.7% | LOX IMVI melanoma 44.2% | SK-MEL-28 melanoma 58% | SK-MEL-2 melanoma 31.6% | EKVX NSCLC 78.3% | UO-31 renal 41.9% | ACHN renal 75.4% | CAKI-1 renal 50.4% | A498 renal 21.8% | CCRF-CEM leukemia 45.2% | MOLT-4 leukemia 41.8%

CCOC(=O)c1cnc(SCC)nc1SC#N
active: CAKI-1 renal -65.3%
inactive: HCT-15 colon 63.3% | HT29 colon 81.5% | SNB-75 CNS 93.1% | SNB-19 CNS 110% | U251 CNS 89.2% | PC-3 prostate 91.7% | SK-MEL-5 melanoma 126% | UACC-62 melanoma 94.3% | LOX IMVI melanoma 83% | SK-MEL-28 melanoma 108% | SK-MEL-2 melanoma 96.1% | SN12C renal 95.7% | UO-31 renal 95.2% | TK-10 renal 84.3% | ACHN renal 71.3% | A498 renal 106%

COc1ccc(CC2c3cc(OC)c(OC)cc3CC[N+]2(C)CCC(=O)OCCCCCOC(=O)CC[N+]2(C)CCc3cc(OC)c(OC)cc3C2Cc2ccc(OC)c(OC)c2)cc1OC (configuration not stated)
inactive: HCT-15 colon 102% | HT29 colon 96% | SNB-75 CNS 63.4% | SNB-19 CNS 104% | U251 CNS 93.4% | PC-3 prostate 90.3% | SK-MEL-5 melanoma 87.4% | UACC-62 melanoma 93.3% | LOX IMVI melanoma 81% | SK-MEL-28 melanoma 99.8% | SK-MEL-2 melanoma 98.7% | EKVX NSCLC 101% | UO-31 renal 66.2% | ACHN renal 97.1% | CAKI-1 renal 87.4% | A498 renal 66% | CCRF-CEM leukemia 94.1% | MOLT-4 leukemia 80.4%

O=C(CC(=O)C(F)(F)C(F)(F)C(F)(F)F)c1cc2ccccc2o1
inactive: HCT-15 colon 108% | HT29 colon 103% | SNB-75 CNS 92.2% | SNB-19 CNS 107% | U251 CNS 97.5% | PC-3 prostate 91.1% | SK-MEL-5 melanoma 106% | UACC-62 melanoma 104% | LOX IMVI melanoma 92.4% | SK-MEL-28 melanoma 105% | SK-MEL-2 melanoma 106% | EKVX NSCLC 100% | UO-31 renal 87.5% | TK-10 renal 108% | ACHN renal 110% | CAKI-1 renal 94.8% | A498 renal 125% | CCRF-CEM leukemia 102% | MOLT-4 leukemia 102%

CS(=O)(=O)c1ccc(C(=O)N/N=C/c2ccc3c(c2)OCO3)cc1
inactive: HCT-15 colon 100% | HT29 colon 88.9% | SNB-75 CNS 94.4% | SNB-19 CNS 98.5% | U251 CNS 92.3% | PC-3 prostate 92% | SK-MEL-5 melanoma 106% | UACC-62 melanoma 98% | LOX IMVI melanoma 96.5% | SK-MEL-28 melanoma 114% | SK-MEL-2 melanoma 89.1% | SN12C renal 99.2% | UO-31 renal 96.3% | TK-10 renal 106% | ACHN renal 105% | CAKI-1 renal 93% | A498 renal 94.6% | CCRF-CEM leukemia 87% | MOLT-4 leukemia 70.8%

O=C1/C(=C/N2N=C(c3ccc(Cl)cc3)CC2c2ccccc2O)SC(=S)N1c1cccc(C(F)(F)F)c1 (configuration not stated)
active: MOLT-4 leukemia 8.36%
inactive: HCT-15 colon 43.5% | HT29 colon 37.6% | SNB-75 CNS 38.4% | SNB-19 CNS 71% | U251 CNS 45.1% | PC-3 prostate 23.6% | SK-MEL-5 melanoma 79.7% | UACC-62 melanoma 52.3% | LOX IMVI melanoma 48.3% | SK-MEL-28 melanoma 73.9% | SK-MEL-2 melanoma 90.7% | SN12C renal 52.6% | UO-31 renal 24.9% | TK-10 renal 78.3% | ACHN renal 55.3% | CAKI-1 renal 55.5% | A498 renal 65.8% | CCRF-CEM leukemia 30%

COc1ccccc1/C=C/C(=O)CCC(=O)O
inactive: HCT-15 colon 113% | HT29 colon 107% | SNB-75 CNS 98.5% | SNB-19 CNS 114% | U251 CNS 107% | PC-3 prostate 94.5% | SK-MEL-5 melanoma 109% | UACC-62 melanoma 108% | LOX IMVI melanoma 99.8% | SK-MEL-28 melanoma 110% | SK-MEL-2 melanoma 102% | SN12C renal 100% | UO-31 renal 85.2% | TK-10 renal 110% | ACHN renal 101% | CAKI-1 renal 99% | A498 renal 130% | CCRF-CEM leukemia 96.3% | MOLT-4 leukemia 100%

N#Cc1ccc(-c2ccc(-c3cccs3)o2)cc1F
inactive: HCT-15 colon 79.7% | HT29 colon 84.5% | SNB-75 CNS 44.9% | SNB-19 CNS 110% | U251 CNS 67.2% | PC-3 prostate 87.5% | SK-MEL-5 melanoma 84.4% | UACC-62 melanoma 81.6% | LOX IMVI melanoma 80.2% | SK-MEL-28 melanoma 91.9% | SK-MEL-2 melanoma 70.8% | SN12C renal 89.1% | UO-31 renal 73.7% | TK-10 renal 89.9% | ACHN renal 64% | CAKI-1 renal 78.1% | A498 renal 95.9%

CCOC(=O)C#Cc1c(C(=O)OCC)nnn1[C@@H]1O[C@H](COC(C)=O)[C@@H](OC(C)=O)[C@H]1OC(C)=O
active: CAKI-1 renal 4.56%
inactive: HCT-15 colon 44% | HT29 colon 88.9% | SNB-75 CNS 95.5% | SNB-19 CNS 93% | U251 CNS 100% | PC-3 prostate 102% | SK-MEL-5 melanoma 96.6% | UACC-62 melanoma 93.1% | LOX IMVI melanoma 85.8% | SK-MEL-28 melanoma 107% | SK-MEL-2 melanoma 95.8% | SN12C renal 88.5% | UO-31 renal 65% | TK-10 renal 62.3% | ACHN renal 53.2% | A498 renal 102% | CCRF-CEM leukemia 48.3% | MOLT-4 leukemia 79.9%

CC(=O)Nc1c(Br)cc2c(c1Br)Cc1cc(Br)ccc1-2
inactive: HCT-15 colon 91.7% | HT29 colon 52.8% | SNB-75 CNS 74.3% | SNB-19 CNS 79.4% | U251 CNS 12.8% | PC-3 prostate 67.8% | SK-MEL-5 melanoma 88.2% | UACC-62 melanoma 72.2% | LOX IMVI melanoma 20.7% | SK-MEL-28 melanoma 98.3% | SK-MEL-2 melanoma 99.6% | EKVX NSCLC 55.3% | UO-31 renal 67.3% | TK-10 renal 109% | ACHN renal 60.8% | CAKI-1 renal 81.1% | CCRF-CEM leukemia 66.4% | MOLT-4 leukemia 76.9%

CN1C2CCC1/C(=C\c1ccc(Cl)cc1)C(=O)/C2=C/c1ccc(Cl)cc1
inactive: HCT-15 colon 54.2% | HT29 colon 47.1% | SNB-75 CNS 71.6% | SNB-19 CNS 64.1% | U251 CNS 13.6% | PC-3 prostate 51.8% | SK-MEL-5 melanoma 66.9% | UACC-62 melanoma 47.4% | LOX IMVI melanoma 35.1% | SK-MEL-28 melanoma 91.6% | SK-MEL-2 melanoma 56.7% | EKVX NSCLC 84.4% | UO-31 renal 58.4% | TK-10 renal 79% | ACHN renal 75.7% | CAKI-1 renal 68% | A498 renal 78.5% | CCRF-CEM leukemia 24.4% | MOLT-4 leukemia 16.4%
